Source: PubChem BioAssay (National Center for Advancing Translational Sciences (NCATS))
DRD3 agonist = activates the human D3 dopamine receptor; P35462; D3R DiscoveRx beta-arrestin cells, luminescence, 90 min; max activation, %; hit rate 0.58% among 410,000; AID 652048; in the data active = max activation above about 30%; note: 0% is about no effect
Target sequence (P35462 whole entry, looked up): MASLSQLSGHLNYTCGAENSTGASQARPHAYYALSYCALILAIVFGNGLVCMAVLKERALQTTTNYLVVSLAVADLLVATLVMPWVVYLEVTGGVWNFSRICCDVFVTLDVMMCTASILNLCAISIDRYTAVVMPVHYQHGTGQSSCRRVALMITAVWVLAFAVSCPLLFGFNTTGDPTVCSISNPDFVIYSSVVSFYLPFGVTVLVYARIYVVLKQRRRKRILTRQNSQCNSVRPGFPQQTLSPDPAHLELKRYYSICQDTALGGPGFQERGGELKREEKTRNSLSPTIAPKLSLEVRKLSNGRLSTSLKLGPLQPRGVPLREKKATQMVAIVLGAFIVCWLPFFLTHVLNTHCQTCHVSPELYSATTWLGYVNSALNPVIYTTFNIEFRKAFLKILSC
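Cells at 1500/well, incubated overnight, then treated with pinned compounds (dopamine as control) for 90 min at 37 degrees C. DiscoveRx reagent added for 30 - 60 minutes at room temperature; luminescence read.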
D3 antag = antagonists of human D3 dopamine receptor. hit rate 2.5% among 360,000. D3R cells, DiscoveRx beta-arrestin luminescence, antagonist mode; active compounds read low. AID 652054. max response, negative = inhibition, %; in the data active = max response below about -50%; inconclusive = no clear call, values can overlap the other calls; note: % is set by controls: 0 for no effect and ±100 for the full control effect
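Cells plated overnight at 1500 cells/well, then exposed to library compounds with dopamine controls for 90 minutes at 37 degrees C. DiscoveRx reagent added for 30–60 minutes at room temperature; luminescence read, quantitative HTS format.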
D1 antag = blocks dopamine activation of the human D1 receptor | P21728 | HEK293 TREx D1 cells, calcium flux, dopamine EC80; active compounds read low | activity change, negative = inhibition, % at 10 µM | hit rate 3.2% among 360,000 | AID 504652; in the data active = activity change below about -30%; note: % is set by controls: 0 for no effect and ±100 for the full control effect
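Antagonism measured as reduced calcium response to an EC80 dopamine addition following 180 s compound pre-read; cells were inducible HEK293 Trex D1 plated overnight at 30 C, read kinetically at 1 cycle/sec.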
D1 PAM = human D1 dopamine receptor positive modulation | P21728 | HEK293 TREx D1 cells, calcium flux, dopamine EC20 potentiation | potentiation, % at 10 µM | hit rate 0.036% among 360,000; in the data active = potentiation above about 30%; note: 0% is about no effect
D1 agonist = agonists of human D1 dopamine receptor; HEK293 T-REx D1 cells, calcium flux, agonist mode; P21728; hit rate 1% among 360,000; activation, % at 2 µM; in the data active = activation above about 30%; note: 0% is about no effect
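Inducible HEK293 T-REx D1 cells, force-coupled to calcium signalling, were plated at 4000 cells/well with tetracycline and held overnight at 30 C. After no-wash calcium dye loading, compound-evoked calcium rise over 180 s flagged agonists.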
An asterisk follows results filed as active; ? = inconclusive; nt = no result shown. Rows were chosen to be rich in hits. Some 6% of all compounds tested hit in one or more screens of this group.

SMILES	DRD3 agonist	D3 antag	D1 antag	D1 PAM	D1 agonist
Cc1cc(SCC(=O)N/N=C/c2ccc(O)c(O)c2)c(C)cc1Br	2.2	11.2	-31.7*	-4.8	2.2
CN(C(=O)CSc1nc2ccccc2n1CC(=O)N(C)c1ccc(F)cc1)c1ccccc1	-3.9	nt	0.2	1.3	-0.7
O=C(COC(=O)c1cnccn1)c1ccc(OC(=O)c2ccccc2)cc1	-3.6	8.4	4.5	11.2	1.4
O=C(CCSc1ccc(F)cc1)Nc1ccc(-n2cnnn2)cc1	-0.4	-18.0	-39.6*	-13.2	14.7
Cc1noc(C)c1CSc1nc2ccccc2nc1NS(=O)(=O)c1ccc(Cl)cc1	0.2	-51.2*	-5.2	6.3	12.5
CC1=NN(c2ccc(C)cc2)C(=O)/C1=C\C=C\c1ccccc1	6.2	5.7	9.5	-0.6	1.0
CC1CCC(C(C)C)C(OC(=O)Cn2c(-c3ccc(F)cc3)[n+](C)c3ccccc32)C1 (stereo not drawn)	-13.8	-72.1*	9.1	-10.7	0.2
COc1ccccc1-c1cc(C(F)(F)F)nc(S(=O)(=O)CCCC(=O)Nc2cccnc2Cl)n1	-15.1	-51.6*	-3.1	-0.5	2.1
COC(Cn1cc(C)c(=O)[nH]c1=O)OC	-2.9	5.9	17.3	-3.0	1.7
O=[N+]([O-])c1cccc(-c2nc(-c3ccccc3)c(-c3cccs3)[nH]2)c1	-5.4	?	-0.8	-9.1	0.2
COc1ccc(Cc2nnc(NCCO)[nH]c2=O)cc1OC	-2.1	-8.7	-1.4	6.8	1.4
CCC(=O)Nc1cc(-c2nc3cc(C)cc(C)c3o2)ccc1C	-6.4	nt	4.9	-0.8	-0.4
O=C(c1cccnc1)N1C2CCC1CC(O)(c1ccc(F)cc1)C2 (stereo not drawn)	-27.8	-57.0*	4.7	1.1	1.7
Cc1cccc(NC(=O)CCN2CCN(c3ccccc3F)CC2)c1	38.9*	nt	-12.9	-1.8	1.9
COc1cc(NS(=O)(=O)c2ccc(NC(=S)NC(=O)CC(C)C)cc2)nc(OC)n1	-8.2	-85.4*	-24.1	-5.0	-0.9
Cc1ccc(NC(=O)CN(C)S(=O)(=O)c2cccs2)cc1C	4.2	-3.8	-10.1	-7.9	9.0
COc1ccccc1CNC(=O)c1ccc2c(c1)nc(C)n2-c1ccccc1OC	-13.2	nt	-12.3	-6.2	0.9
C=CCN1CCN(C(=O)c2oc3ccccc3c2C)CC1	-10.7	-61.4*	-2.0	1.6	0.4
CC(Sc1nnc(Cc2cccs2)n1C1CCCCC1)C(N)=O (stereo not drawn)	-1.6	-23.1	-0.3	4.0	3.3
Cc1ccc(C(=O)NCCN2CCC(n3c(=O)[nH]c4ccccc43)CC2)cc1C	-16.9	-110.8*	nt	nt	nt
CC(=O)Nc1c2c3c(cccc3n(C)c1=O)C(=O)c1ccccc1-2	-14.5	-50.6*	-12.4	2.5	2.6
O=c1cc(CN2CCN(S(=O)(=O)c3ccccc3)CC2)nc2sc(-c3ccccc3Cl)nn12	5.5	nt	1.1	2.5	-0.3
CCn1c(C(=O)NCc2ccccc2C)cc2oc3ccccc3c21	49.1*	nt	-6.3	-2.5	0.1
COc1ccc2c(CNCc3cccs3)c(C(=O)O)n(Cc3ccccc3C)c2c1	-19.6	nt	7.9	5.6	0.7
Cc1cc(C)n(C(=O)c2ccc(NC(=O)CC(C)C)cc2)n1	-8.8	16.6	-93.7*	-13.7	2.1
SMILES	DRD3 agonist	D3 antag	D1 antag	D1 PAM	D1 agonist
CCOc1ccccc1CNC(=O)Cn1c(=O)c2cccn2c2ccc(F)cc21	-20.3	nt	-1.6	1.4	2.0
CCOc1ccccc1N(CC(=O)OC)S(C)(=O)=O	5.1	-106.5*	-3.4	3.4	1.9
CCOc1ccc(NC(=O)Cn2c(=O)n(Cc3ccc(C(=O)NCc4ccc(C)cc4)cc3)c(=O)c3ccccc32)cc1	7.1	nt	4.3	-0.1	1.9
Cc1onc(-c2ccccc2)c1C(=O)Nc1ncc([N+](=O)[O-])s1	12.3	8.0	-32.1*	-8.3	42.7*
Cc1ccc2[nH]nc(C(=O)N3CCCC(C(=O)c4ccc(Cl)cc4)C3)c2c1 (stereo not drawn)	34.3*	33.3	2.1	0.1	-0.3
CC(C)(C)NC(=O)C(c1ccccn1)N(C(=O)c1ccc2c(c1)OCCO2)C1CCCC1 (stereo not drawn)	0.6	0.0	-39.0*	-1.2	0.2
Cc1n[nH]c(=S)n1/N=C/c1ccccc1OCc1ccc(Cl)cc1	-3.9	-50.6*	-86.8*	-2.1	1.7
Cc1ccc(S(=O)(=O)N(Cc2ccccc2)c2ccccc2C(=O)NCc2cccnc2)cc1	4.8	-1.5	-38.3*	-6.2	2.9
CCOc1ccc2nc(NC(=O)C(NS(=O)(=O)c3cccc4nsnc34)C(C)C)sc2c1 (stereo not drawn)	-2.5	-24.6	-33.5*	-5.9	-0.2
CCCCn1c(CCc2ccccc2)nc2cc3[nH]c(=O)c(C(C)C)nc3cc21	18.4	-8.1	-81.6*	-16.9	1.5
O=C(/C=C/c1ccc2c(c1)OCO2)N1CCN(c2ccc(Cl)cc2)CC1	-3.5	-6.7	-0.5	6.8	2.9
O=C(CSc1ccc2c(c1)OCCO2)Nc1ccc(Br)cc1	7.1	-62.9*	-22.0	-2.2	3.7
CC(=O)Nc1ccc(Nc2ncnc3c2cnn3-c2ccc(C)cc2C)cc1	-3.1	-3.4	nt	-4.2	-1.9
COc1ccccc1C=CC(=O)C=Cc1ccccc1OC	-5.7	?	nt	nt	nt
CN(C)CC/C=C1\c2ccccc2Sc2cc(F)c(Cl)cc21	-41.5	-81.1*	nt	nt	nt
COc1ccc(C(=O)NNC(=S)NC(=O)/C=C/c2cccs2)cc1	-8.2	-22.1	-34.9*	5.2	3.0
Cn1c(SCc2ccc([N+](=O)[O-])cc2)nnc1-c1cccnc1	-6.8	34.6	-0.8	4.9	0.2
O=C(NCc1ccccc1)c1ccc(S(=O)(=O)N2CCCc3ccccc32)cc1	-4.9	?	11.1	-10.0	4.9
O=C(Nc1ccccc1C(=O)N1CCCC1)c1ccc(Cl)cc1Cl	-2.1	-20.1	-29.2	-5.8	1.0
CN(C)CC/C=C1/c2ccccc2COc2ccc(CC(=O)O)cc21	1.8	-20.8	nt	nt	nt
CC(=O)Nc1ccccc1-c1nc2ccccc2n(Cc2cccc(Br)c2)c1=O	0.9	nt	-23.7	-5.2	3.3
COc1ccc(S(=O)(=O)N2CCC3(CC2)CC(=O)c2ccccc2O3)cc1OC	-20.5	-26.2	-9.0	5.0	4.0
CCOc1ccc(CNc2cc(C)nc3nc(-c4cccc(C)c4)nn23)cc1OC	1.4	nt	-9.9	-2.6	1.0
COCCCNC(=S)NC1CC2CCCC(C1)N2Cc1cccs1 (stereo not drawn)	-29.9	-26.4	nt	nt	nt
CCC1CN(C(=O)C2CCN(S(=O)(=O)c3c(C)noc3/C=C/c3ccccc3F)CC2)c2cc(Cl)ccc2O1 (stereo not drawn)	7.1	nt	-2.4	1.4	12.4
FC1(F)C(F)(F)C(F)(F)C2(F)C(F)(F)C(F)(F)C(F)(F)C(F)(F)C2(F)C1(F)F (stereo not drawn)	-5.6	nt	nt	nt	nt
CCOc1ccc(CNS(=O)(=O)c2ccc(-c3cc(C(F)(F)F)on3)s2)cc1	1.1	nt	-7.6	-0.5	2.5
O=C(NCCN1CCC(n2c(=O)[nH]c3ccccc32)CC1)c1ccccc1	-12.7	-113.2*	nt	nt	nt
O=[N+]([O-])c1ccc(N2CCN(c3ccccc3O)CC2)c(Cl)c1	3.3	?	-35.6*	-6.8	9.1
